Bioassay records: PubChem BioAssay, several laboratories
An excerpt weighted towards active compounds, which were near 32% of everything screened.
CYP2C19 act: increases human CYP2C19 enzyme activity; P33261; recombinant CYP2C19, luciferin-H EGE luminescence; active compounds read high; 0 = fully inhibited enzyme, 1 = untreated enzyme; activation factor at 5 µM; 96,000 tested, under 10 active; AID 1025;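 active means activation factor of at least 2 at 5 µM in the primary screen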;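 further: 0 = wells with 2.5 mM tranylcypromine and 1 = vehicle-only wells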
CYP2C19 inh: human CYP2C19 inhibition. actives 21% (n = 96,000). inhibition, % at 5 µM. CYP2C19 Supersomes, luciferin-H EGE luminescence, 30 min. P33261;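 active means CYP2C19 inhibition above a set limit at 5 µM in the primary screen, cut at about 50% in these data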;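 further: plate controls were negative control wells for no effect and 2.5 mM tranylcypromine positive control for full effect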
PostGolgi yeast: growth inhibition of a yeast mutant, post-Golgi transport screen; inhibition, % at 10 µM; AID 739; actives 0.9% (n = 98,000); post-Golgi transport phenotypic cell assay;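 further: yeast cells grown in 1536-well plates; yeast grown about 18 h at 30C before absorbance read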
CYP2C9 inhib: blocks human cytochrome P450 2C9 | P11712 | CYP2C9 Supersomes, luciferin-H conversion, luminescence | inhibition, % at 5 µM | actives 20% (n = 96,000) | AID 777;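 active means blocking of liver enzyme CYP2C9 beyond about 50% at 5 µM, limit read from the data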
Target sequence (P11712 whole entry, looked up): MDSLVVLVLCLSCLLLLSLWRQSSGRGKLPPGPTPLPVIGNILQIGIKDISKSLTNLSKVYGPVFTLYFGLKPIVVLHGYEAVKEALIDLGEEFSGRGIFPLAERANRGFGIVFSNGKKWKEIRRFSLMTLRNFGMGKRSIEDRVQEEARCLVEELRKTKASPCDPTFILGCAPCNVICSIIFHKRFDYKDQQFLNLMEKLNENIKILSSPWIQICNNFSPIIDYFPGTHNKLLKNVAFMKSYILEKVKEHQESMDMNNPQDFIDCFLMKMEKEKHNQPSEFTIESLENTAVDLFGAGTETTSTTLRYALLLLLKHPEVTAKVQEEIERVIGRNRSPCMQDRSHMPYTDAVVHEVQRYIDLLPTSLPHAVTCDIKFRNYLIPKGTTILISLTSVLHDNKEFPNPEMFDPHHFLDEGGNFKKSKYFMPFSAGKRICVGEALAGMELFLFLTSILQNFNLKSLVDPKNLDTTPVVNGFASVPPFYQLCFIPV
PostGolgi ctrl: growth of the yeast control strain, post-Golgi counter-screen | efflux-deficient yeast background strain, growth absorbance A615, 16 h | inhibition, % at 10 µM | actives 5% (n = 98,000)
CYP2C9 act: activators of human CYP2C9 | recombinant CYP2C9, luciferin-H conversion, luminescence; active compounds read high; factor 1 = untreated enzyme, 0 = blocked | P11712 | actives 1.4% (n = 96,000) | AID 1024 | activation factor at 5 µM;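 active means activation factor of 2 or more for CYP2C9 at a 5 µM dose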;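 further: 0 = sulfaphenazole-blocked wells and 1 = vehicle-only wells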
* marks the source's active call; other numbers are inactive results. Unless noted, no stated cut-off is given here; in the data, active means inhibition above about 30%; inactive means the rest.

Screening COc1ccccc1CC1(C)NC(=O)N(CC(=O)N2CC(C)OC(C)C2)C1=O (stereo not given) returned CYP2C19 act 0.4, CYP2C19 inh 57*, PostGolgi yeast 14, CYP2C9 inhib -14, PostGolgi ctrl -8 and CYP2C9 act 1.1.
CC12CC(NC(=O)N1c1cccc(C(=O)N3CCN(c4ccccn4)CC3)c1)c1ccccc1O2 (stereo not given) was read as CYP2C19 act 0.6, CYP2C19 inh 44, PostGolgi yeast -1, CYP2C9 inhib 63*, PostGolgi ctrl 1 and CYP2C9 act 0.4.
Fc1ccccc1N1CCN(Cc2nc(-c3ccccc3)no2)CC1 was read as CYP2C19 act 0.8, CYP2C19 inh 21, PostGolgi yeast 2, CYP2C9 inhib 11, PostGolgi ctrl 0 and CYP2C9 act 0.9.
Cc1ccc(S(=O)(=O)NCCC(=O)Nc2ccc3c(c2)OCO3)cc1 was read as CYP2C19 act 0.2, CYP2C19 inh 84*, PostGolgi yeast 3, CYP2C9 inhib 95*, PostGolgi ctrl -6 and CYP2C9 act 0.1.
For O=C(NCC1COc2ccccc2O1)C1C2C=CC3(CN(Cc4ccccc4Cl)C(=O)C13)O2 (stereo not given) the results were CYP2C19 act 0.9, CYP2C19 inh 10, PostGolgi yeast -2, CYP2C9 inhib 10, PostGolgi ctrl -4 and CYP2C9 act 0.9.
For O=C(CN1CCN(Cc2ccccc2Cl)C1=O)NCc1ccco1 the results were CYP2C19 act 1, CYP2C19 inh -2, PostGolgi yeast 6, CYP2C9 inhib 14, PostGolgi ctrl 15 and CYP2C9 act 0.9.
For CC(C)(C)NC(=O)C1CC(=O)OC12CCCCC2 (stereo not given) the results were CYP2C19 act 1, CYP2C19 inh -1, PostGolgi yeast -3, CYP2C9 inhib -11, PostGolgi ctrl 8 and CYP2C9 act 1.1.
`O=C(C1CCN(S(=O)(=O)c2ccc(Br)s2)CC1)N1CCc2ccccc21` gave CYP2C19 act 0.6, CYP2C19 inh 43, PostGolgi yeast -7, CYP2C9 inhib 12, PostGolgi ctrl 52* and CYP2C9 act 0.9.
For CCOc1cccc(-c2nnc3sc(COc4ccc(Cl)cc4)nn23)c1 the results were CYP2C19 act 0.9, CYP2C19 inh 11, PostGolgi yeast -4, CYP2C9 inhib 20, PostGolgi ctrl 5 and CYP2C9 act 0.8.
For CC1=C(C(=O)OC(C)C)C(C)NC(=O)N1 (stereo not given) the results were CYP2C19 act 1, CYP2C19 inh 2, PostGolgi yeast -2, CYP2C9 inhib 5, PostGolgi ctrl 6 and CYP2C9 act 1.
For CCCCc1c(O)nc(SCC(=O)c2ccccc2)[nH]c1=O the results were CYP2C19 act 1, CYP2C19 inh 0, PostGolgi yeast 7, CYP2C9 inhib 3, PostGolgi ctrl -4 and CYP2C9 act 1.
Screening CCOC(=O)Oc1ccc2c(c1)C(C)=CC(C)(C)N2C(=O)OCC returned CYP2C19 act 0.4, CYP2C19 inh 56*, PostGolgi yeast 12, CYP2C9 inhib -20, PostGolgi ctrl 5 and CYP2C9 act 1.2.
Screening CCCCOc1ccc(C(=O)Nn2cnnc2)cc1 returned CYP2C19 act 0.1, CYP2C19 inh 93*, PostGolgi yeast 13, CYP2C9 inhib 93*, PostGolgi ctrl 0 and CYP2C9 act 0.1.
Cc1cc(OC(=O)c2ccc(Cl)cc2Cl)nc(C)n1 was read as CYP2C19 act 1.1, CYP2C19 inh -6, PostGolgi yeast 6, CYP2C9 inhib -10, PostGolgi ctrl -3 and CYP2C9 act 1.1.
COC(=O)C1CCN(C(=O)Cc2ccc(OC)c(OC)c2)CC1 was read as PostGolgi yeast 0 and PostGolgi ctrl -1.
N#Cc1ccc(-c2nnnn2-c2ccc3c(c2)OCO3)cc1 was read as CYP2C19 act 0.4, CYP2C19 inh 61*, PostGolgi yeast -2, CYP2C9 inhib 27, PostGolgi ctrl 9 and CYP2C9 act 0.7.
`CC1(C)CC(=O)C(C2(O)C(=O)N(Cc3ccccc3)c3ccccc32)CO1` (stereo not given) gave CYP2C19 act 0.4, CYP2C19 inh 63*, PostGolgi yeast -5, CYP2C9 inhib 35, PostGolgi ctrl -3 and CYP2C9 act 0.7.
Screening CC(C)OP(=O)(c1ccc(N(C)C)cc1)C(O)c1ccccc1 (stereo not given) returned CYP2C19 act 0.6, CYP2C19 inh 39, PostGolgi yeast -6, CYP2C9 inhib -6, PostGolgi ctrl 10 and CYP2C9 act 1.1.
`O=C(NCCc1ccccc1)N1c2ccccc2Sc2ccccc21` gave CYP2C19 act 0.6, CYP2C19 inh 39, PostGolgi yeast -8, CYP2C9 inhib 39, PostGolgi ctrl 22 and CYP2C9 act 0.6.
For CN1/C(=N\O)c2cccc3cccc1c23 the results were CYP2C19 act 0.3, CYP2C19 inh 70*, PostGolgi yeast -12, CYP2C9 inhib -77, PostGolgi ctrl 7 and CYP2C9 act 1.8.
For Cc1cc(NC(=O)c2ccc(COc3ccc(Cl)c(C)c3)o2)no1 the results were CYP2C19 act 0.7, CYP2C19 inh 30, PostGolgi yeast -5, CYP2C9 inhib 18, PostGolgi ctrl 4 and CYP2C9 act 0.8.
For COC(=O)c1ccc(NC(=O)CN(C)S(=O)(=O)c2ccc(OC)c(C)c2)cc1 the results were CYP2C19 act 0.7, CYP2C19 inh 26, PostGolgi yeast 9, CYP2C9 inhib -18, PostGolgi ctrl 4 and CYP2C9 act 1.2.
`Cc1cc2cc(CN(CCN3CCOCC3)C(=O)Nc3ccccc3F)c(=O)[nH]c2cc1C` gave CYP2C19 act 0.8, CYP2C19 inh 16, PostGolgi yeast 18, CYP2C9 inhib 12, PostGolgi ctrl 0 and CYP2C9 act 0.9.
`COc1ccccc1C(=O)O/N=C(\N)c1ccc(Cl)cc1` gave CYP2C19 act 1, CYP2C19 inh 0, PostGolgi yeast -10, CYP2C9 inhib -199, PostGolgi ctrl 5 and CYP2C9 act 3*.
`COC(=O)[C@H](CCSC)NC(=O)Nc1ccc(C)c(C)c1` gave CYP2C19 act 0.4, CYP2C19 inh 62*, PostGolgi yeast 0, CYP2C9 inhib 22, PostGolgi ctrl 1 and CYP2C9 act 0.8.
Screening CCOC(=O)c1c(-c2ccccc2)csc1NC(=O)c1ccc(S(=O)(=O)N2CC(C)OC(C)C2)cc1 (stereo not given) returned CYP2C19 act 0.6, CYP2C19 inh 39, PostGolgi yeast -3, CYP2C9 inhib 77*, PostGolgi ctrl 0 and CYP2C9 act 0.2.
`Cc1nc(SCC(=O)Nc2c(C)n(C)n(-c3ccccc3)c2=O)[nH]c(=O)c1Cc1ccccc1` gave CYP2C19 act 0.9, CYP2C19 inh 9, PostGolgi yeast 0, CYP2C9 inhib 15, PostGolgi ctrl 4 and CYP2C9 act 0.9.
